Test results taken from PubChem BioAssay (NCI).
The panel holds about 83,000 compounds, 20% with a hit somewhere; the sample as a whole holds those more often.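 A percent growth of 40 corresponds to 60% growth inhibition; 0 means no net growth; -100 means all cells died. Active threshold: below 10.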 Active and inactive are the calls of the source.

Assays:
Test in all cases: NCI-60 one-dose screen, 48 h (100 = growth as untreated, 0 = no growth, -100 = all killed)
Details in all cases: 10 µM unless noted
[1] = system: HT29 colon
[2] = system: SNB-75 CNS
[3] = system: SNB-19 CNS
[4] = system: U251 CNS
[5] = system: SK-MEL-5 melanoma
[6] = system: UACC-62 melanoma
[7] = system: LOX IMVI melanoma
[8] = system: SK-MEL-28 melanoma
[9] = system: SK-MEL-2 melanoma
[10] = system: EKVX NSCLC
[11] = system: SN12C renal
[12] = system: UO-31 renal
[13] = system: TK-10 renal
[14] = system: ACHN renal
[15] = system: CAKI-1 renal
[16] = system: A498 renal
[17] = system: CCRF-CEM leukemia
[18] = system: MOLT-4 leukemia
[19] = system: SR leukemia

Measured: growth

COc1ccc2[nH]c(-c3ccccc3)cc2c1
inactive: [1] 102% | [2] 88% | [3] 93.4% | [4] 107% | [5] 97% | [6] 84.7% | [7] 105% | [8] 110% | [9] 101% | [10] 94.5% | [11] 97.1% | [12] 75.1% | [13] 156% | [14] 101% | [15] 99.1% | [16] 89% | [17] 88.5% | [18] 53.7%
active: [19] -14.8%

O=C(Cn1ccnc1)NC(c1ccccc1)c1ccccc1
inactive: [1] 104% | [2] 73.4% | [3] 95.1% | [4] 101% | [5] 99.8% | [6] 89.7% | [7] 98% | [8] 98.2% | [9] 106% | [10] 97.5% | [11] 97% | [12] 89.5% | [13] 97.5% | [14] 91.9% | [15] 96.7% | [16] 67.6% | [17] 108% | [18] 107% | [19] 98.4%

O=C(Nc1ncc([N+](=O)[O-])s1)c1cccc([N+](=O)[O-])c1
inactive: [1] 51.4% | [2] 30.3% | [3] 32.8% | [4] 52% | [7] 52.1% | [8] 56.8% | [9] 16.9% | [10] 37.9% | [11] 51.1% | [12] 63.4% | [14] 59% | [15] 40.4% | [17] 33% | [18] 27.8% | [19] 39.3%
active: [5] -14.2% | [6] 9.35% | [16] 5.48%

O=C(N1CCC(CN=c2cc3n(-c4ccc(Cl)cc4)c4ccccc4nc-3cc2Nc2ccc(Cl)cc2)CC1)N1CC1
active: [1] -97.9% | [2] -60.6% | [3] -67.7% | [4] -62.5% | [5] -97.6% | [6] -77.5% | [7] -67.5% | [8] -90.8% | [9] -80.8% | [10] -62.5% | [11] -76% | [12] -96.3% | [13] -42.9% | [14] -71.7% | [16] -59.9% | [18] -22.6% | [19] -74.5%

CC1=C(C(=O)Nc2ccccc2)C(c2ccc3c(c2)OCCO3)NC(=O)N1 (stereo not drawn)
inactive: [1] 108% | [2] 102% | [3] 99.6% | [4] 105% | [5] 101% | [6] 101% | [7] 94.7% | [8] 111% | [9] 125% | [10] 112% | [11] 100% | [12] 87% | [13] 133% | [14] 104% | [15] 95.6% | [16] 101% | [18] 101%

COc1cc(C(=O)/C=C/c2cccnc2Nc2ccccc2)cc(OC)c1OC
active: [1] -70.2% | [2] -16% | [3] -72.5% | [4] -94.8% | [5] -99.4% | [6] -84.2% | [7] -49.9% | [8] -97.5% | [9] -56.5% | [10] -5.31% | [11] -92.6% | [12] -99.5% | [13] -13% | [14] -99.2% | [15] -22.6% | [17] -16% | [18] -1.45% | [19] 1.47%

COc1cc(/C=C/c2nnc(-c3cc(-c4ccccc4)n[nH]3)o2)cc(OC)c1OC
inactive: [1] 96.8% | [2] 67.4% | [3] 102% | [4] 108% | [5] 84.5% | [6] 92.9% | [7] 95.4% | [8] 87.9% | [9] 89.7% | [10] 102% | [11] 99.5% | [12] 80% | [13] 123% | [14] 91.3% | [15] 89.4% | [16] 105% | [17] 75.9% | [18] 69% | [19] 86.4%

CCOC(=O)c1c(C)nc(C)c(C(=O)OCC)c1-c1cccnc1
inactive: [1] 96.5% | [2] 81.7% | [3] 96.1% | [4] 94.1% | [5] 97.5% | [6] 105% | [7] 96.1% | [8] 119% | [9] 110% | [10] 105% | [11] 109% | [12] 94% | [13] 121% | [14] 99.5% | [15] 106% | [16] 125% | [17] 102% | [18] 54.8% | [19] 53.7%

COc1ccc(C(=O)COc2cccc(/C=C3\Oc4ccc5ccccc5c4C3=O)c2)cc1
active: [7] -80.4% | [12] -54.4%
inactive: [1] 46.2% | [2] 44.8% | [3] 105% | [4] 84% | [5] 78.6% | [6] 76.4% | [8] 116% | [9] 59.1% | [10] 89.6% | [11] 75% | [13] 90.1% | [14] 97.5% | [15] 27.6% | [16] 139% | [18] 18.9% | [19] 15.9%

O=C(/C=C/c1cc2ccccc2[nH]c1=O)c1ccc(Cl)cc1
inactive: [2] 16.8% | [3] 47.6% | [4] 24.8% | [5] 56.2% | [6] 31.4% | [8] 80.1% | [9] 18.8% | [10] 63.7% | [11] 47.4% | [12] 29.8% | [13] 48.5% | [14] 51.6% | [15] 42.1% | [16] 13.7%
active: [1] 6.1% | [7] -69.2% | [18] 2.61%

COc1ccc(-c2nc3sccn3c2-c2ccnc(S(C)(=O)=O)n2)cc1
active: [12] -82% | [15] -69%
inactive: [1] 89% | [2] 61.1% | [3] 64.2% | [4] 94.4% | [5] 98.9% | [6] 77.1% | [7] 68.8% | [8] 43.7% | [9] 100% | [10] 79.7% | [11] 93.4% | [13] 117% | [14] 74.2% | [16] 120% | [17] 77.8% | [19] 40.5%

[O-]/[N+](=C\C=C\c1ccccc1)c1ccccc1
inactive: [1] 102% | [2] 91.8% | [3] 96.8% | [4] 98.8% | [5] 102% | [6] 93.8% | [7] 96.8% | [8] 110% | [9] 100% | [10] 100% | [11] 106% | [12] 97.4% | [13] 144% | [14] 108% | [15] 103% | [16] 96.9% | [17] 88% | [18] 85.1% | [19] 73%

C[n+]1c2ccccc2c(NC2CCNCC2)c2[nH]c3ccccc3c21
inactive: [7] 13.2% | [8] 10.6% | [10] 10.3% | [12] 67.3% | [13] 29.5% | [14] 71.1% | [15] 88.8% | [16] 51.7%
active: [1] 2.95% | [2] 7.49% | [3] -12.4% | [4] 1.08% | [5] 7.09% | [6] -73.3% | [9] -46.4% | [11] -17.5% | [17] -10.9% | [18] -12.8% | [19] -24.4%

CCOC(=O)/C=C(/C)Sc1cc(O)c2ccccc2c1O
active: [2] -83% | [3] -14.7% | [5] -99.1% | [7] -36.1% | [8] -53.9% | [11] -68.3% | [12] -5.64%
inactive: [1] 79.7% | [4] 20% | [6] 36.3% | [9] 27.8% | [10] 44.8% | [13] 105% | [14] 25.2% | [15] 46.1% | [16] 124% | [17] 38.4% | [18] 33% | [19] 17.1%

CCCCC1Nc2nc(SC)n(C)c(=O)c2CN(Cc2ccccc2)C1=O (stereo not drawn)
inactive: [1] 105% | [2] 86% | [3] 93.7% | [4] 92.2% | [5] 96.4% | [6] 85.9% | [7] 88.6% | [8] 122% | [9] 90% | [10] 82.8% | [11] 93.4% | [12] 72.2% | [13] 78.3% | [14] 90.2% | [15] 69.3% | [16] 117% | [17] 87% | [18] 120% | [19] 285%

COc1cc2c(cc1OCCCOc1ccc(-c3cc4ccccc4c4ccccc34)cc1)N=C[C@@H]1CCCN1C2=O
inactive: [18] 17.4% | [19] 102%
active: [1] -46.6% | [2] -78% | [3] -46.8% | [4] -79.3% | [5] -80.2% | [6] -83.6% | [7] -62.1% | [8] -62.2% | [9] -78.8% | [10] -74.1% | [11] -73.5% | [12] -59.3% | [13] -75.6% | [14] -85.3% | [15] -19.6% | [16] -82.8% | [17] 6.61%

Cc1cc(N2CCOCC2)nc(N2CCOCC2)n1
inactive: [1] 103% | [2] 94.4% | [3] 99.7% | [4] 102% | [5] 102% | [6] 99% | [7] 104% | [8] 113% | [9] 90.6% | [10] 95.7% | [11] 95.5% | [13] 92.2% | [14] 108% | [15] 96.7% | [16] 100% | [17] 95.3% | [18] 104% | [19] 105%
active: [12] -1.48%
